Screening data as filed in PubChem.
A selection: hits, their analogues and other compounds. The true share with any hit is near 2.8%.
GLP1R cytotox: cytotoxic in the GLP-1 receptor inverse agonist counter-screen; AID 624418; 410,000 tested, 0.13% active; Potency, µM (top dose mostly 38.3 µM), actives largely listed as inhibitors; HEK293 cAMP-luciferase reporter cells, luminescence, 24 h;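 note: loss of luciferase light is scored as toxicity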
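Step one: seed cells (200 cells/uL, DMEM with 10% Nu serum, 1% pen-strep). Step two: 12-hour incubation at 37 deg C. Step three: pin 23 nL compound, incubate 24 hr. Step four: add luciferase reagent, read luminescence 12 min later.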
Mito fusion act: inhibitors of mitochondrial division or activators of mitochondrial fusion | S. cerevisiae fusion-defective mutant growth rescue, CellTiterGlo 48 h | Potency, µM (titrated, usually from 46.1 µM), actives largely listed as activators | 320,000 tested, 0.23% active; note: nearly all actives have a fitted effect of over 45% in size
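Temperature-sensitive fusion-defective S. cerevisiae (e.g. fzo1-1, mgm1-5) were grown with compound in YPEG medium (3% ethanol, 3% glycerol) for 48 hours at 37C. Growth rescue was measured as viability by CellTiterGlo luminescence after 10 minutes at ambient.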
GLP1R inv ag: GLP-1 receptor (human) inverse agonism. P43220. HEK293 GLP-1R CRE-luciferase, luminescence, 24 h; GLP-1R form is constitutively active. Potency, µM (highest dose often 38.3 µM), hits mostly inhibitors. 410,000 tested, 1.6% active. AID 624417; note: nearly all actives have a fitted effect of over 55% in size
Target sequence (P43220 whole entry, looked up): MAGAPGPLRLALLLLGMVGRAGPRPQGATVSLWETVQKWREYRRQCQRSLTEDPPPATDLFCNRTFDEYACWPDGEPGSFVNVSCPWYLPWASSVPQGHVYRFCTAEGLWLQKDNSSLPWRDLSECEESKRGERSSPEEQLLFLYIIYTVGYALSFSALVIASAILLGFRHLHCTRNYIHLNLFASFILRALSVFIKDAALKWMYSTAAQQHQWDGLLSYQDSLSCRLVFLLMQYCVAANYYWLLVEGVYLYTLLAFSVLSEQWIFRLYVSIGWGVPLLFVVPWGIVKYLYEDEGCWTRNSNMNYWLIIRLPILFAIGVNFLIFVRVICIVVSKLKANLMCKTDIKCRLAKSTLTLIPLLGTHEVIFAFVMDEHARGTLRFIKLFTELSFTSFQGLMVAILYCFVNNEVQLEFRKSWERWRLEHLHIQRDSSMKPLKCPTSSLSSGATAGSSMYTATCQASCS
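GLP-1R inverse agonism mode: basal reporter luminescence in engineered HEK293 cells measured after one day of compound exposure at 37 deg C, with a 12 min room-temperature detection step.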
BRCA1 expr up: BRCA1 expression activation. MCF7-BRCA1-FFLuc reporter, luminescence, 48 h; response scale: scaled: vehicle 0%, 10 µM genistein 100%. 380,000 tested, 1.1% active. Potency, µM (series often up to 46.1 µM), hits mostly activators. AID 624202; note: nearly all actives have a fitted effect of over 80% in size
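48 h compound treatment of MCF7-BRCA1-FFLuc cells (phenol-red free MEM, 37 °C), then 15 min with luciferase substrate and luminescence imaging.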
GLP1R ag: activates the human GLP-1 receptor | P43220 | HEK293 GLP-1R CRE-luciferase, luminescence, 4-6 h; cells express a hypersensitive GLP-1R form | Potency, µM (doses to about 45.6 µM), usual class: activators | 380,000 tested, 0.007% active
A number is an active result; 0 = inactive; ? = inconclusive; - = no result given. Calls come from the whole dose curve; as a rule, active = well fitted curve in the direction sought with a large enough effect; inconclusive = small, poorly fitted or top-dose-only effect, or another doubt; inactive = no such curve, though single readings can be large; an effect the other way counts as inactive or inconclusive.

SMILES | GLP1R cytotox | Mito fusion act | GLP1R inv ag | BRCA1 expr up | GLP1R ag
COc1cccc2cc(-c3cn4c(n3)sc3cc(F)ccc34)c(=O)oc12 | 0 | - | 0 | - | -
Cc1ccc(-n2c(Cc3ccccc3)nnc2SCc2nc(-c3cccs3)no2)cc1 | 0 | - | 10µM | 0 | -
CC(=O)N1CCc2cc(S(=O)(=O)NC(CC(C)C)C(=O)Nc3cc(C(=O)O)ccc3C)ccc21 (configuration not stated) | 0 | 0 | 0 | 0 | 0
CC(C)CCn1cnc2c(oc3nc4c(cc32)CCCC4)c1=O | 0 | 0 | 8.9µM | 0 | 0
Cc1nc(Nc2ccccc2)sc1C(=O)c1ccccc1 | 0 | 0 | ? | 10µM | ?
COC(=O)C1(Cc2cc(-c3cccc(Br)c3)no2)CCN(C(=O)OC(C)(C)C)CC1 | 0 | 0 | 10µM | 0 | 0
O=C1CCCC/C=C\C[C@H](CC(=O)N(CCO)Cc2ccccc2)C(=O)NC[C@H](c2ccccc2)O1 | 0 | - | 0 | 0 | 0
COc1cc(CNc2ccc3[nH]c(=O)[nH]c3c2)cc(Cl)c1OCc1ccccc1F | 0 | - | 0 | - | -
CN1CCc2cc(O)c(O)cc2C(c2ccccc2)C1 (configuration not stated) | 0 | ? | 0 | 0 | 0
O=C(Nc1ccc(-c2nc3cccnc3s2)cc1)c1cccnc1Cl | 0 | 0 | 0 | ? | 0
COC(=O)C(O)(CC(=O)Nc1cc(OC)c(OC)c(OC)c1)C(F)(F)F (configuration not stated) | 0 | 0 | 0 | 0 | 0
NC(CSC1(c2ccc(F)cc2)c2ccccc2-c2ccccc21)C(=O)O (configuration not stated) | 0 | - | ? | 0 | 0
Cn1c(C=O)c(C#Cc2ccccc2)c2ccccc21 | 0 | 0 | ? | 0 | 0
CC(=O)NCc1cc(-c2ccc(Cl)cc2)no1 | 0 | 0 | 0 | 0 | 0
COC(=O)c1ccccc1NC(=O)c1ccc(COc2cccc3ccccc23)o1 | 0 | 0 | 0 | 0 | 0
COc1ccc(-n2c(-c3ccc(F)cc3)cnc2SCC(=O)NCc2ccco2)cc1 | 0 | 0 | 0 | 0 | 0
O=C(CSc1ccccn1)Nc1ccc2c(c1)CCC2 | 0 | 0 | ? | 10µM | 0
CN1CCc2c(OCC(=O)N3CCC(Cc4ccccc4)CC3)cccc2C1=O | 0 | 0 | ? | 0 | 0
CO/N=C\CC(=O)Nc1ccc(Oc2ccccc2)cc1 | 0 | 0 | 1.3µM | 0 | 0
O=c1c(=O)n(Cc2ccc(Cl)cc2)ccn1Cc1ccc(F)cc1 | 0 | - | 0 | - | -
O=C(/C=C/c1ccc(O)c(O)c1)OCCc1ccccc1 | 0 | 2.59µM | ? | 0 | 0
CCOC(=O)C1(CC2CC2)CCN(C(=O)c2cc(C3CC3)nc3ccccc23)CC1 | 0 | 0 | 10µM | 0 | 0
Cc1cccc2sc(N(CCCN(C)C)C(=O)COc3ccccc3)nc12 | ? | - | 0 | - | -
Cn1cnc2cc(NCc3ccc(Cl)cc3)ccc21 | 0 | 0 | 0 | 5µM | 0
OC(CNCCc1ccccc1)c1ccccc1 (configuration not stated) | 0 | 0 | 0 | 0 | 0
SMILES | GLP1R cytotox | Mito fusion act | GLP1R inv ag | BRCA1 expr up | GLP1R ag
O=c1oc2ccccc2cc1-c1nc(-c2ccccc2)no1 | 0 | 0 | 0 | 13µM | 0
Cc1ccc(CSc2nnc(SCC(=O)N/N=C/c3c(C)nn(-c4ccccc4)c3C)s2)cc1 | 0 | 0 | ? | 0 | 0
Cc1c(C(=O)N2CC[C@@H](N3CCC(O)CC3)[C@H](O)C2)[nH]c2ccc(Cl)cc12 | 0 | 0 | 0 | 0 | 0
c1ccc2c(c1)NC1(CCCCCC1)n1c-2nc2ccccc21 | 0 | 0 | 0 | 2.8µM | 0
CCCCOc1ccc(C(=O)OC2CC(C)N(C)CC2C)cc1 (configuration not stated) | 0 | 0 | 3.5µM | 0 | 0
O=C(Nc1ccc2c(c1)OCCO2)c1c(F)cccc1F | 0 | 0 | 0 | 2.51µM | 0
Cc1c(C(=O)c2ccc(F)cc2)c2ccccn2c1CCc1ccccn1 | 0 | 0 | 10µM | 0 | 0
COc1ccc(/C=C/c2cnccn2)cc1OC | - | - | - | 0 | -
Clc1ccc(-c2noc(CSc3nnc(-c4ccncc4)n3-c3ccccc3)n2)cc1 | 0 | 0 | ? | 0 | 0
CCn1nc(NC(=O)C(C)(C)C)c2cc3cccc(C)c3nc21 | 0 | 0 | 10µM | 0 | 0
O=C(Nc1cc(Cl)cc(Cl)c1)C1CC(=O)N(C2CCCC2)C1 (configuration not stated) | 0 | 0 | 8.91µM | 0 | 0
Nc1nc(-c2cccc(Br)c2)cs1 | 0 | 0 | 0 | 11µM | 0
N#Cc1cc([N+](=O)[O-])cnc1Nc1ccccc1 | 0 | 0 | 0 | 0 | 8.9µM
CCCn1nc(C(=O)NC2CCCc3ccccc32)c2ccccc2c1=O (configuration not stated) | 0 | ? | ? | 0 | 0
CCOC(=O)N1CCN(C(=O)c2ccc(CS(=O)c3cccc(C)c3)o2)CC1 (configuration not stated) | 0 | - | 0 | 0 | 0
Cc1ccc(NC(=O)CSCc2cnn(-c3ccccc3)c2-n2cccc2)c(Cl)c1 | 0 | - | 10µM | - | -
COc1ccc2oc(C(=O)NC(C)(C)C)c(C)c2c1 | 0 | 0 | 0 | 7.1µM | 0
CC(=O)NCCNc1nc2cc(-c3ccccc3)sc2c(=O)n1C | 0 | - | 0 | 0 | 0
COCCn1c(-c2ccc(F)cc2)nc2cccnc21 | 0 | 0 | 0 | 0 | 0
COc1ccccc1CCNC(=O)c1cc(C2CC2)nc2c1cnn2C(C)C | 0 | ? | 10µM | 0 | 0
CCOc1ccc(N(C)S(=O)(=O)c2cc(-c3cc(C)no3)ccc2C)cc1 | 0 | 0 | ? | 0 | 0
Cc1ccccc1N1CCN(C(=O)c2cc(-c3ccccc3)nc3c2cnn3C(C)C)CC1 | 0 | - | 0 | 0 | 0
Fc1ccc(/C=C/c2nnc(-c3cccs3)o2)cc1 | 0 | 0 | 0 | 2µM | 0
COc1ccc2nc(SCC(=O)C(C)(C)C)[nH]c2c1 | 0 | 0 | 0 | 7.9µM | 0
O=C1CCC(/C=C/c2ccccc2)=NN1Cc1ccccc1Cl | 0 | 0 | 10µM | 0 | 0
CCOc1cc(C(=O)Nc2ccc3c(c2)OCO3)ccc1OC(F)F | 0 | 0 | 0 | 0 | 0
Fc1ccc(-c2nnc(-c3ccc(Cl)cc3)o2)cc1 | 0 | 0 | 0 | 2µM | 0
